This passage reports outcome and AC50 results from PubChem BioAssay (EPA / NIEHS).

Molecules are shown by their SMILES. Values joined by “and” are separate entries in the source; they are usually repeats but may differ in a detail not shown here. Identical values can stand only once. Results filed as inconclusive are left out. More than one record can exist for a structure, and the calls need not agree. Active and inactive are the calls of the source. Rule for the calls, unless noted: active = hit-call score of the fitted dose curve at least 0.9, where 1 is the maximum; inactive = score below 0.9.

Broadly, the AC50 is the concentration giving half of the maximal activity seen.

Assay [1] in a line: APR_HepG2_CellCycleArrest_1hr: Apredica 1-hour HepG2 Assay for Cell Cycle Arrest (AID 2282666). The note with it: high-content imaging, actives raise or lower the signal. An outline of the steps:
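Cell cycle arrest scored from nuclear DNA content (Hoechst 33342) using high-content imaging of fixed HepG2 cells after 1 h treatment across 0.39–200 uM, in duplicate. Gain or loss fitted relative to 0.5% DMSO.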

The nature of assay [2]: ACEA_ER_80hr: ACEA Biosciences xCELLigence Real-Time Cell Analysis on Estrogen Receptor Agonism for Proliferation (AID 2282667; active = hit-call score of the fitted dose curve at least 0.9, where 1 is the maximum). To be noted: T47D proliferation, impedance (xCELLigence), 80 h. An outline of the steps: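 Real-time impedance growth kinetics of human T-47D breast cells read 80 h after dosing, gain-of-signal fitted relative to DMSO. Compounds: 1:4 serial series, top final concentration 100 uM, n = 2.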

Assay [3] is described as follows: APR_HepG2_NuclearSize_1hr: Apredica 1-hour HepG2 Assay for Nuclear Size (AID 2282670). The note with it: high-content imaging, actives raise or lower the signal. The essentials: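 Nuclear size measured by high-content imaging of Hoechst 33342 nuclear stain after formaldehyde fixation; human HepG2 line exposed 1 hr to compounds at 0.39–200 uM in 0.5% DMSO, with bidirectional curve fitting relative to DMSO.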

The nature of assay [4]: APR_HepG2_p53Act_1hr: Apredica 1-hour HepG2 Assay for p53 Activation (AID 2282671). The note with it: high-content imaging, actives raise or lower the signal. An outline of the steps: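 After 1 h exposure (0.39–200 uM, 0.5% DMSO final, duplicates), fixed HepG2 cells were labelled with anti-p53 antibody plus Hoechst nuclear stain. Fluorescence quantified by automated 20x imaging; changes fitted in both directions against DMSO.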

Assay [5] can be described thus: APR_HepG2_MitoMass_1hr: Apredica 1-hour HepG2 Assay for Mitochondrial Mass (AID 2282674). The note with it: high-content imaging, actives raise or lower the signal. An outline of the steps:
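Mitochondrial mass is taken from MitoTracker Red CMXRos (250 nM, 30 min, pre-fixation) fluorescence imaged at 20x in HepG2 cells. Exposure lasted 1 hr across ten concentrations, 0.39 to 200 uM, 0.5% DMSO; DMSO baseline, bidirectional fitting.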

Assay [6] in a line: APR_HepG2_MitoMembPot_1hr: Apredica 1-hour HepG2 Assay for Mitochondrial Membrane Potential (AID 2282675). To be noted: imaging, actives raise or lower the signal. The essentials:
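Mitochondrial membrane potential read as MitoTracker Red CMXRos intensity by automated imaging of fixed HepG2 cells. Dye at 250 nM for 30 min pre-fixation; compounds 0.39 to 200 uM for 1 hour, duplicate wells, 0.5% DMSO.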

The nature of assay [7]: APR_HepG2_CellCycleArrest_24hr: Apredica 24-hour HepG2 Assay for Cell Cycle Arrest (AID 2282905).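 Note: cell cycle arrest scored as ratio of 2N to 4N nuclear DNA content.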 The note with it: imaging, actives raise or lower the signal. The essentials:
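After 24 h exposure at 0.39–200 uM in 0.5% DMSO, fixed cells received Hoechst 33342 staining. Imaging quantified per-nucleus DNA content; gain or loss fitted against DMSO controls.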

A short description of assay [8]: APR_HepG2_StressKinase_1hr: Apredica 1-hour HepG2 Assay for Stress Kinase (AID 2282906). To be noted: HepG2 stress kinase (phospho-c-Jun) imaging, actives raise or lower the signal. An outline of the steps: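 High-content imaging of phospho-c-Jun immunostaining (with Hoechst nuclear identification) after a 1 h exposure of HepG2 cells to 10 concentrations from 0.39 to 200 uM, final DMSO 0.5%. Fitted bidirectionally against DMSO.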

The nature of assay [9]: APR_HepG2_NuclearSize_24hr: Apredica 24-hour HepG2 Assay for Nuclear Size (AID 2282907). The note with it: high-content imaging, actives raise or lower the signal. An outline of the steps:
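Nuclear size from Hoechst 33342-stained, formaldehyde-fixed HepG2 nuclei imaged by high-content microscopy, after 24 h dosing at ten concentrations from 0.39 to 200 uM in 0.5% DMSO; gain or loss relative to DMSO baseline.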

Assay [10] is described as follows: APR_HepG2_CellLoss_24hr: Apredica 24-hour HepG2 Assay for Cell Loss (AID 2282908).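 For AC50: fit in both directions so a hit may be cell loss or gain.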 To be noted: high-content imaging. The essentials:
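Nuclei stained with Hoechst 33342 after formaldehyde fixation (3.7%) were imaged at 20x to count cells. Exposure lasted 24 hr, at ten concentrations from 0.39 to 200 uM in duplicate, with 0.5% v/v DMSO. Fit bidirectional, relative to DMSO.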

Assay [11] in a line: APR_HepG2_MitoticArrest_24hr: Apredica 24-hour HepG2 Assay for Mitotic Arrest (AID 2282910). The note with it: high-content imaging, actives raise or lower the signal. An outline of the steps:
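HepG2, 24 hr dosing, 0.39–200 uM, 0.5% DMSO final. Formaldehyde-fixed, Triton-permeabilised, anti-phospho-histone H3 plus Hoechst. ArrayScan imaging at 20x; bidirectional fit vs DMSO baseline.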

The nature of assay [12]: APR_HepG2_MitoMembPot_24hr: Apredica 24-hour HepG2 Assay for Mitochondrial Membrane Potential (AID 2282911). To be noted: imaging, actives raise or lower the signal. An outline of the steps:
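Mitochondrial membrane potential imaged via MitoTracker Red CMXRos (250 nM, 30 min pre-fixation) in fixed HepG2 cells with Hoechst nuclear identification. Ten concentrations 0.39–200 uM, 24 h treatment, 0.5% DMSO; CCCP as positive control.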

Assay [13] in a line: APR_HepG2_MitoMass_24hr: Apredica 24-hour HepG2 Assay for Mitochondrial Mass (AID 2282912). To be noted: high-content imaging, actives raise or lower the signal. An outline of the steps:
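Endpoint is MitoTracker Red CMXRos (250 nM, 30 min, pre-fixation) intensity from 20x high-content imaging, nuclei located by Hoechst. Human HepG2 cells received ten concentrations from 0.39 to 200 uM in 0.5% DMSO for 24 hr, duplicate wells. Bidirectional fit relative to DMSO.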

The nature of assay [14]: APR_HepG2_p53Act_24hr: Apredica 24-hour HepG2 Assay for p53 Activation (AID 2282913).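 Note: p53 protein immunofluorescence averaged per cell in HepG2 with Hoechst nuclei.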 To be noted: high-content imaging, actives raise or lower the signal. The essentials: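 Fluorescence imaging of formaldehyde-fixed HepG2 cells labelled for p53 and with Hoechst, 24 h after dosing (0.39–200 uM, duplicate wells, 0.5% v/v DMSO). Signal fitted in both directions relative to DMSO.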

Assay [15] is described as follows: APR_HepG2_CellCycleArrest_72hr: Apredica 72-hour HepG2 Assay for Cell Cycle Arrest (AID 2282914). The note with it: high-content imaging, actives raise or lower the signal. The essentials:
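Read-out: nuclear DNA content from Hoechst 33342 high-content imaging (20x, six fields/well) after 3.7% formaldehyde fixation, fitted bidirectionally against DMSO. Treatment was 72 h in HepG2, ten concentrations 0.39–200 uM, duplicate, 0.5% DMSO.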

A short description of assay [16]: APR_HepG2_MicrotubuleCSK_1hr: Apredica 1-hour HepG2 Assay for Microtubule CSK Stabilty (AID 2282669). To be noted: HepG2 microtubule cytoskeleton imaging, actives raise or lower the signal. An outline of the steps:
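Alpha-tubulin immunofluorescence, imaged by automated high-content microscopy with Hoechst nuclear segmentation, measured cytoskeletal change after 1 h dosing of HepG2 at 0.39–200 uM in 0.5% DMSO. Activity fitted in both directions relative to DMSO.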

The nature of assay [17]: APR_HepG2_MitoticArrest_1hr: Apredica 1-hour HepG2 Assay for Mitotic Arrest (AID 2282672). The note with it: high-content imaging, actives raise or lower the signal. An outline of the steps:
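Ten-point concentration series (0.39 to 200 uM, duplicates, 0.5% v/v DMSO) applied to human HepG2 liver cells for 1 hr. High-content imaging of phospho-histone H3 and Hoechst-stained nuclei after fixation and permeabilization; DMSO-normalised bidirectional fit.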

A short description of assay [18]: APR_HepG2_MicrotubuleCSK_24hr: Apredica 24-hour HepG2 Assay for Microtubule CSK Stabilty (AID 2282909). To be noted: HepG2 microtubule cytoskeleton imaging, actives raise or lower the signal. The essentials: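 Fixed HepG2 cells were stained for alpha-tubulin and imaged after 24 hr exposure to ten concentrations spanning 0.39–200 uM in 0.5% DMSO. Signal change was fitted in both directions relative to DMSO; taxol was the positive control.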

Assay [19] in a line: APR_HepG2_CellLoss_1hr: Apredica 1-hour HepG2 Assay for Cell Loss (AID 2282668).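 Note: curves fitted both ways against DMSO so gain or loss of cells counts.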 To be noted: high-content imaging. The essentials:
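Cell number comes from high-content imaging of Hoechst-labelled nuclei in fixed HepG2 cells. Cells were exposed for 1 h to ten concentrations from 0.39 to 200 uM in 0.5% DMSO. Gain or loss was fitted against DMSO controls.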

With `COc1nc(NC(C)C)nc(NC(C)C)n1`, the result in assay [1], in assay [2], in assay [3], in assay [4], in assay [5] and in assay [6] was inactive. Besides, the result in assay [7], in assay [8], in [9], in assay [10], in assay [11] and in [12] was inactive. For the same compound, the call in assay [13], in assay [14] and in [15] was inactive.
As to `CCCCNC(=O)n1c(NC(=O)OC)nc2ccccc21`, the result in assay [2], in assay [16], in [3], in [4], in [17] and in [6] was inactive. Besides, the call in assay [8], in assay [9], in assay [11], in assay [12], in assay [13] and in assay [14] was inactive. Moreover, the AC50 in assay [7] was 22.7 µM (active); in assay [10] it was 12.4 µM (active); in [15], 17 µM (active).
As to `COC(=O)N(OC)c1ccccc1COc1ccn(-c2ccc(Cl)cc2)n1`, the outcome in assay [1], in assay [2], in assay [16], in assay [3], in assay [4] and in assay [7] was inactive. Also, the outcome in assay [9], in assay [11], in [13], in assay [14] and in [15] was inactive. Further, the values for the AC50 in assay [10] and in assay [12] were 3.37 µM (active) and 0.332 µM (active), respectively.
`CO/C=C(/C(=O)OC)c1ccccc1Oc1cc(Oc2ccccc2C#N)ncn1`: the AC50 is 11.1 µM (active) [middle of 5 runs] in assay [2]; 39.3 µM (active) and 692 nM (active) in assay [7]; 16.2 µM (active) and 36.5 µM (active) in [10]; 21.2 µM (active) in [12]; 110 µM (active) in [14]; 21 µM (active) and 3.09 µM (active) and 5.96 µM (active) in assay [15]. In addition, the compound was classed as inactive in [2], in assay [16], in assay [3], in assay [4], in assay [7] and in assay [9]. In addition, the outcome in assay [10], in assay [18], in assay [11], in assay [12], in assay [13] and in [14] was inactive. For the same compound, in assay [15], the result was inactive.
In the case of `Cc1ccc(-c2c(Cl)nc(C#N)n2S(=O)(=O)N(C)C)cc1`, the AC50 was 10.5 µM (active) in assay [2] and 78.1 µM (active) in assay [12]. Moreover, the result in [19], in assay [3], in [4], in assay [7], in [9] and in assay [10] was inactive. In addition, the result in assay [18], in assay [11], in assay [13], in assay [14] and in assay [15] was inactive.
With `COc1nc(C)nc(NC(=O)NS(=O)(=O)c2ccccc2Cl)n1`, the compound was classed as inactive in assay [1], in [19], in [3], in [4], in [7] and in [9]. Further, the call in [10], in [11], in assay [12], in [13], in [14] and in assay [15] was inactive.
